Measurements: PubChem BioAssay (NCI)
Where “and” joins values, the source holds several entries; their conditions need not be identical. Identical values can stand only once. The panel holds about 83,000 compounds, 20% with a hit somewhere; the sample as a whole holds those more often.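 The test compound was applied at a single concentration to cells in 96-well plates for 48 hours, and percent growth was recorded.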 Unmarked numbers belong to inactive results. Calls of active or inactive are those of the source. The calls were made as follows: active = growth percent below 10; inactive = the rest.

Experiments:
Test in all cases: NCI-60 one-dose screen, 48 h (100 = growth as untreated, 0 = no growth, -100 = all killed)
EKVX NSCLC = conditions: 10 µM unless noted
SN12C renal = conditions: 10 µM unless noted
UO-31 renal = conditions: 10 µM unless noted
ACHN renal = conditions: 10 µM unless noted
A498 renal = conditions: 10 µM unless noted
MOLT-4 leukemia = conditions: 10 µM unless noted
SR leukemia = conditions: 10 µM unless noted
TK-10 renal = tested on: TK-10 renal
CAKI-1 renal = conditions: 10 µM unless noted
CCRF-CEM leukemia = conditions: 10 µM unless noted

Row | Compound | growth (EKVX NSCLC) | growth (SN12C renal) | growth (UO-31 renal) | growth (ACHN renal) | growth (A498 renal) | growth (MOLT-4 leukemia) | growth (SR leukemia) | growth (TK-10 renal; 10 µM unless noted) | growth (CAKI-1 renal) | growth (CCRF-CEM leukemia) | growth (TK-10 renal; 10 µM) | growth (TK-10 renal; 100 µM)
1 | COc1ccc(OC)c2c1[nH]c(=O)c1c3ccccc3cn21 | -43.4% (active) | -92.9% (active) | -81.4% (active) | -84.6% (active) | 51.1% | -15.7% (active) | -6.08% (active) | – | – | – | – | –
2 | O=C(/C=C/c1ccc(O)c(O)c1)N1CCN(c2ccc(Cl)cc2)CC1 | – | 69.8% | 24.5% | 48.1% | 72.1% | 27.3% | 26.6% | 49% | 50.5% | 32.6% | – | –
3 | CN(C)c1nc(N)nc(Cn2c(-c3nonc3N)nc3ccccc32)n1 | – | 95.3% | 65.2% | 88.3% | 82.5% | 90.8% | – | 107% | 77.9% | 78.9% | – | –
4 | CCCCCCCCCCCCCCCCN=C(CC(=O)O)C(=O)O | 113% | – | 89.8% | 105% | 95.6% | 79.4% | 65.6% | 83.9% | 104% | 86.1% | – | –
5 | NC(=O)SCC(=O)Nc1ccccc1-c1ccccc1 | 121% | 90.7% | 64.9% | 83% | – | 98% | 122% | – | 105% | 103% | – | –
6 | c1ccc2c(c1)[nH]c1c2cc[n+]2cc3c(cc12)CCCC3 | – | 24.5% | 82.1% | 66.2% | 97.3% | 2.41% (active) | 10.6% | – | – | 1.33% (active) | 69.2% | -97.9% (active) and -92.5% (active)
7 | CCC(C)CC(C)C(=O)c1c(O)ccn(OC)c1=O (stereo unspecified) | – | 69.7% | 58.3% | 46.1% | 98.7% | 68.1% | 47.1% | 98.7% | 92.9% | 39.8% | – | –
8 | O=C(O)c1ccc(NC(=O)c2ccc(Nc3ccnc(C(F)(F)F)c3)cc2)cc1 | – | 104% | 84.5% | 98.9% | 105% | 94.5% | 90% | 105% | 108% | 120% | – | –
9 | CCC1=C(c2ccc(OC)cc2)C(C)Oc2cc(OC(C)=O)ccc21 (stereo unspecified) | – | 90.4% | 88.6% | 88% | 90.7% | 76.7% | 53% | 98.6% | 74.9% | 63.5% | – | –
10 | CC(=O)Oc1ccc(C2OC(c3ccc4ccccc4c3OC(C)=O)=NN2C(C)=O)c(OC(C)=O)c1 (stereo unspecified) | – | 21.8% | 7.69% (active) | 21.2% | 35% | 2.64% (active) | – | 34.4% | 18.7% | 7.23% (active) | – | –
11 | COc1cc(/C=C/C(=O)Nc2cccnc2Nc2cc(OC)c(OC)c(OC)c2)cc(OC)c1OC | 92% | 76.1% | 89.8% | 96.5% | – | 94.1% | 92.5% | – | 82.3% | 66.1% | – | –
12 | O=C(/C=C/c1cccnc1)/C=C/c1cccnc1 | 43.3% | 4.41% (active) | -81.9% (active) | 13% | 93.1% | – | -57.3% (active) | – | -20.5% (active) | -48.4% (active) | – | –
13 | CCN(CC)c1ccc(N=Nc2cc(Cl)ccc2Cl)c(NC(=O)CCC(=O)O)c1 | – | 91.4% | 60.9% | 88.8% | 80.1% | 95.1% | 98.4% | 121% | 93.4% | 103% | – | –
14 | COc1ccc(-c2oc3cc(O)c(OC)c(O)c3c(=O)c2OC)cc1O | 83.8% | 37.3% | 35.5% | 37.5% | – | 14.4% | 7.87% (active) | – | 72.2% | -4.31% (active) | – | –
15 | CCN1C2=C(SC(=S)C1=C1SC(C(=O)OC)=C(C(=O)OC)S1)SC(=Nc1ccc(OC)cc1)C2=O | – | -11.8% (active) | -73% (active) | -74.3% (active) | 46% | 13.2% | 19.2% | 30.3% | -38.4% (active) | 4.67% (active) | – | –
16 | COc1ccc2c(c1)C(=O)/C(=C/c1ccc([N+](=O)[O-])s1)O2 | – | -8.43% (active) | -79.1% (active) | -54% (active) | 99.6% | 5.68% (active) | 11.4% | -15.3% (active) | 29.7% | 0.726% (active) | – | –
17 | COc1ncc(-c2ccc3nccc(C#CCN4CCN(S(C)(=O)=O)CC4)c3c2)cc1NS(=O)(=O)c1ccc(F)cc1F | – | 2.52% (active) | 5.46% (active) | 13.2% | -52.9% (active) | -21% (active) | 1.58% (active) | 12% | 4.01% (active) | -7.81% (active) | – | –
18 | COc1ccc2[nH]c(-c3ccccc3)cc2c1 | – | 97.1% | 75.1% | 101% | 89% | 53.7% | -14.8% (active) | 156% | 99.1% | 88.5% | – | –
19 | O=C1CC(C(F)(F)F)=NN1C(=O)c1nn(-c2ccc(Cl)cc2)cc1O | – | 80.3% | 67.3% | 79.3% | 77.8% | 80.4% | -0.46% (active) | 122% | 52.8% | 53.1% | – | –
20 | C/C(=C\CCc1ccsc1)CC/C=C(\C)CCCN1CCC(CO)CC1 | – | 51.5% | 23.4% | 44% | 25.5% | -22.2% (active) | -44.8% (active) | 22.6% | 45.3% | 2.24% (active) | – | –
21 | NC(=O)N/N=C/c1ccc(Br)o1 | 101% | – | 86.1% | 106% | 97.5% | 97.9% | 97.6% | 101% | 98.4% | 108% | – | –
22 | COc1cc(/C=C2\COc3ccc(O)cc3C2=O)cc(OC)c1 | – | 21.7% | 63.1% | 48.9% | 101% | 31.3% | 3.36% (active) | 93.6% | 68.4% | -0.953% (active) | – | –
23 | COc1ccc(Nc2ccnc(NCCCNc3ccnc4cc(Cl)ccc34)n2)cc1 | – | -21.5% (active) | -71.8% (active) | -96.8% (active) | -7.79% (active) | -21.1% (active) | – | -72.3% (active) | -40.3% (active) | -19.3% (active) | – | –
24 | O=C1N(C2CCCCC2)C(=O)N1C1CCCCC1 | 51.3% | 49.9% | – | – | -11.9% (active) | 15.7% | 46.6% | 8.07% (active) | 28.7% | 4.67% (active) | – | –
25 | CN1COc2ccc3ccccc3c2C1 | 96.1% | 87.5% | 32.3% | – | 102% | 90.6% | – | – | 90.9% | – | – | –
26 | O=C1OCCCCCCCCCC#Cc2ccccc21 | 115% | 113% | – | 145% | 98.3% | 85.7% | 87.4% | 122% | 97.1% | – | – | –
27 | COc1ccc(C2=NNC(c3cc(Cc4ccc(O)c(C5CC(c6ccc(OC)cc6)=NN5)c4)ccc3O)C2)cc1 (stereo unspecified) | – | 52.1% | -2.57% (active) | 46.3% | 103% | 18.4% | 16% | 45.5% | -30.5% (active) | 11.6% | – | –
28 | O=C1CC(=O)N(c2ccccc2)O1 | – | 94.9% | 61.7% | 97.4% | 94.6% | 114% | 110% | 122% | 94.8% | 110% | – | –
29 | CCS(=O)(=O)OCCCl | – | 102% | 68.3% | 99.3% | 101% | 89.8% | 137% | 97.7% | 104% | 84.7% | – | –
30 | CCOC(=O)c1c(C)nc(C)c(C(=O)OCC)c1-c1cccnc1 | – | 109% | 94% | 99.5% | 125% | 54.8% | 53.7% | 121% | 106% | 102% | – | –
